Common to all, as to design: scale not given: direction of the effect not stated beside the values
Assay [1] deals with Protein translocase subunit SecA (Escherichia coli (strain K12)) (UniProt P10408). Description: Assay to Identify E. coli SecA ATPase Inhibitors. In kind it is functional. As to conditions: 30 µM.
In assay [2] the target is T1, Ubiquitin-activating enzyme e1, putative (Leishmania donovani (strain BPK282A1)) (UniProt E9BSI1).
T1 sequence (whole entry): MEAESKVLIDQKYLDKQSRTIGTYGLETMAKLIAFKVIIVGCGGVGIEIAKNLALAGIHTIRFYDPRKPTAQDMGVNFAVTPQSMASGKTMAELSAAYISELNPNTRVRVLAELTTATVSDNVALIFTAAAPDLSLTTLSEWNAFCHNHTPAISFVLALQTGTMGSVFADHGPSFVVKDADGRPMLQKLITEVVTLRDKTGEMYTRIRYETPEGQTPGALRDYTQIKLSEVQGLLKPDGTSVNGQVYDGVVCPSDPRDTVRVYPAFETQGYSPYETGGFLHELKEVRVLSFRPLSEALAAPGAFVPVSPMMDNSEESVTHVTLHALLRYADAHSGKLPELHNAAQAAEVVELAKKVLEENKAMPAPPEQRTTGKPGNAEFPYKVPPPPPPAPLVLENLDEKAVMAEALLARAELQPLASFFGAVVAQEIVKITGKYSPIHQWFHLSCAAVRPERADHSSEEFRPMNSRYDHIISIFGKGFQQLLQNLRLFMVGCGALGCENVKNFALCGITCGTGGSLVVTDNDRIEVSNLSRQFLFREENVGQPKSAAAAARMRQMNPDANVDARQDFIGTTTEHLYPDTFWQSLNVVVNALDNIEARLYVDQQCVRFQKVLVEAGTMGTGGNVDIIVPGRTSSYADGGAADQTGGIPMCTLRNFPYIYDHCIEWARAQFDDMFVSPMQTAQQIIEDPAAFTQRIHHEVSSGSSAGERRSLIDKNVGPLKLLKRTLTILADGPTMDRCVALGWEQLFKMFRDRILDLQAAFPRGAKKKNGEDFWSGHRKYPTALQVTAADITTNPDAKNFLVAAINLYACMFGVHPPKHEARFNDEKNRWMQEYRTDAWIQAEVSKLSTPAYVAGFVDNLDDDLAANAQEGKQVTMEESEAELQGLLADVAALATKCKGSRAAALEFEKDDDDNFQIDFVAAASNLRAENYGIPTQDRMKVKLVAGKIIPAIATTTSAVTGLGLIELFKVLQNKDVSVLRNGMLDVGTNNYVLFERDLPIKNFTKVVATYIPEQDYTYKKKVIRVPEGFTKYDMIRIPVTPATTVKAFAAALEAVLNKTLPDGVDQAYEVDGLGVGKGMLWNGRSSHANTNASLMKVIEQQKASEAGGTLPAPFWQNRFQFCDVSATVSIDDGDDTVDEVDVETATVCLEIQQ
Description: Leishmania donovani Ubiquitin Activating Enzyme (LdE1). As to conditions: 30 µM. In kind it is functional.

Assay [3] addresses AMP-activated protein kinase, AMPK (Homo sapiens) (UniProt P54646+O43741+P54619+Q9UGJ0+Q9Y478+Q13131+Q9UGI9). Nature of the assay: AMP-dependent Kinase enzyme assay. An in vitro enzyme assay that detects ADP turnover that is directly proportional to AMPK activity. This uses naive AMPK that is activated during the assay with MK-8722. Format: functional. The conditions noted are these: 30 µM.

The target of assay [4] is Sialic acid-binding Ig-like lectin 9 (Homo sapiens) (UniProt Q9Y336). Nature of the assay: Hs-Siglec9 ALPHAscreen SOP 20170721. As to conditions: 10 µM.
Sequence of Sialic acid-binding Ig-like lectin 9 (Homo sapiens) (Q9Y336 whole entry): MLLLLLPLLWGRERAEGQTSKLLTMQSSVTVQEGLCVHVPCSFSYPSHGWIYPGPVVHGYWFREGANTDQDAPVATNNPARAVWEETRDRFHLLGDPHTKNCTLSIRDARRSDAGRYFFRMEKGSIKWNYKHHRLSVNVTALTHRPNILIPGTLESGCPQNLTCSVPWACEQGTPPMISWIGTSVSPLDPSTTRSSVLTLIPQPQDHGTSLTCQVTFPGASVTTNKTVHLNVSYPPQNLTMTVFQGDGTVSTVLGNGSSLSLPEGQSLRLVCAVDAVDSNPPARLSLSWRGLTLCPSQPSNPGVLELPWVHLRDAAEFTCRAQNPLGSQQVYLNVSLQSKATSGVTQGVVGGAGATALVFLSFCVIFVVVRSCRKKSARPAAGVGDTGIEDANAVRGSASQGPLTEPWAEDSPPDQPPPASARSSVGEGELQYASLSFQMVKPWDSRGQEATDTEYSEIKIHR
Assay [5] relates to Trypanosoma cruzi. Nature of the assay: Trypanosoma cruzi phosphomannomutase and mannose-1-phosphate guanylyltransferase assay. In kind it is functional. The conditions noted are these: 10 µM.
Assay [6] deals with T2, Arginase-2, mitochondrial (Homo sapiens) (UniProt P78540).
T2 sequence (whole entry): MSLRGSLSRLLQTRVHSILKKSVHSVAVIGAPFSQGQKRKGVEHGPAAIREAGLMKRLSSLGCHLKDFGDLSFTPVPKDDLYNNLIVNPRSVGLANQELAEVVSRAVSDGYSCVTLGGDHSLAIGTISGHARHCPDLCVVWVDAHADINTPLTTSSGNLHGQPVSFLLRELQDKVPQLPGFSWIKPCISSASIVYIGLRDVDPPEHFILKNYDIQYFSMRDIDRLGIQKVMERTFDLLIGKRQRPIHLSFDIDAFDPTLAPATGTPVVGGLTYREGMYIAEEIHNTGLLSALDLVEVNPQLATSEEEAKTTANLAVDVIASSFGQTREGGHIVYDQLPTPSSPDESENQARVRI
Nature of the assay: in vitro enzyme assay to detect the production of urea directly proportional to the activity of Arginase II. Note: in the data most compounds retested in dose-response had high values. Format: functional. The conditions noted are these: 33.3 µM.

Assay [7] concerns the target T3, Proteasome subunit beta (Trypanosoma cruzi) (UniProt O96673).
T3 sequence (whole entry): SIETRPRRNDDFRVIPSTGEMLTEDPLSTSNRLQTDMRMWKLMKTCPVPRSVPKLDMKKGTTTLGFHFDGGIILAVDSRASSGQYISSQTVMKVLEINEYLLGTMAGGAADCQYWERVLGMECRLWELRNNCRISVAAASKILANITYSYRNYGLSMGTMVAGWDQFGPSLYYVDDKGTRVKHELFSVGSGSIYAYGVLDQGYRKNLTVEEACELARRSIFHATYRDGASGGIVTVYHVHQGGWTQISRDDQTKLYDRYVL
Description: Trypanosoma cruzi proteasome chymotrypsin-like activity (TcProtChymo) assay. Note: in the data most compounds retested in dose-response had high values. In kind it is functional. The conditions noted are these: 9.37 µM.

Assay [8] is filed under the species Homo sapiens. Nature of the assay: To identify inhibition of the IFN signalling (Jak-Stat) pathway via expression of an eGFP reporter gene under the control of an IFN-stimulated response element (ISRE) containing MxA promoter. In kind it is functional. As to conditions: 30 µM.
In assay [9] the target is T4, Tyrosyl-tRNA synthetase, putative (Trypanosoma cruzi (strain CL Brener)) (UniProt Q4DSP6).
T4 sequence (whole entry): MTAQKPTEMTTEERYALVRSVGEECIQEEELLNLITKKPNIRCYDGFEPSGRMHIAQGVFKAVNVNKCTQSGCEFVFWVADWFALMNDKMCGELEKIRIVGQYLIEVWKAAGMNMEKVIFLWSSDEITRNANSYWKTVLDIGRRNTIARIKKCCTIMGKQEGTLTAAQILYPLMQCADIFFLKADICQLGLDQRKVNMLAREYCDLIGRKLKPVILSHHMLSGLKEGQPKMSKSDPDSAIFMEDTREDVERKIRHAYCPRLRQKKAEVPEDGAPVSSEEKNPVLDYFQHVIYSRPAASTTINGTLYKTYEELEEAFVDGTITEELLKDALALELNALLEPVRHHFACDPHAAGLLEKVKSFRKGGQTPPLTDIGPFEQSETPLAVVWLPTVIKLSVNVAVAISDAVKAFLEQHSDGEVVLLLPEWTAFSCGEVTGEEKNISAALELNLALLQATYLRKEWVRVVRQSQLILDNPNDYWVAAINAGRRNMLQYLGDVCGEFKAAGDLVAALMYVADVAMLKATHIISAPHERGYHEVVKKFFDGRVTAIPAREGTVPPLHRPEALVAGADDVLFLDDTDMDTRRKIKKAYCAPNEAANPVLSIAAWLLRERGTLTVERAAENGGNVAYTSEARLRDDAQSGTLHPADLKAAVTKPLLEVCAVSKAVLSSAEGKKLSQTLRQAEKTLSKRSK
Description: Trypanosoma cruzi tyrosyl tRNA synthetase (TcYRS) _High Tyrosine SOP. Note: in the data most compounds retested in dose-response had high values. Format: functional. As to conditions: 30 µM.

The target of assay [10] is T4, Tyrosyl-tRNA synthetase, putative (Trypanosoma cruzi (strain CL Brener)). Description: Trypanosoma cruzi tyrosyl tRNA synthetase (TcYRS) SOP. Format: functional. The conditions noted are these: 30 µM.
In assay [11] the target is Chromo domain-containing protein 1 (Saccharomyces cerevisiae (strain ATCC 204508 / S288c) (Baker's yeast)) (UniProt P32657). Nature of the assay: ScCHD-1 Enzyme Inhibition Assay. Note: in the data most compounds retested in dose-response had high values. In kind it is functional. As to conditions: 30 µM.
Sequence of Chromo domain-containing protein 1 (Saccharomyces cerevisiae (strain ATCC 204508 / S288c) (Baker's yeast)) (P32657 whole entry, the tested form may be a part): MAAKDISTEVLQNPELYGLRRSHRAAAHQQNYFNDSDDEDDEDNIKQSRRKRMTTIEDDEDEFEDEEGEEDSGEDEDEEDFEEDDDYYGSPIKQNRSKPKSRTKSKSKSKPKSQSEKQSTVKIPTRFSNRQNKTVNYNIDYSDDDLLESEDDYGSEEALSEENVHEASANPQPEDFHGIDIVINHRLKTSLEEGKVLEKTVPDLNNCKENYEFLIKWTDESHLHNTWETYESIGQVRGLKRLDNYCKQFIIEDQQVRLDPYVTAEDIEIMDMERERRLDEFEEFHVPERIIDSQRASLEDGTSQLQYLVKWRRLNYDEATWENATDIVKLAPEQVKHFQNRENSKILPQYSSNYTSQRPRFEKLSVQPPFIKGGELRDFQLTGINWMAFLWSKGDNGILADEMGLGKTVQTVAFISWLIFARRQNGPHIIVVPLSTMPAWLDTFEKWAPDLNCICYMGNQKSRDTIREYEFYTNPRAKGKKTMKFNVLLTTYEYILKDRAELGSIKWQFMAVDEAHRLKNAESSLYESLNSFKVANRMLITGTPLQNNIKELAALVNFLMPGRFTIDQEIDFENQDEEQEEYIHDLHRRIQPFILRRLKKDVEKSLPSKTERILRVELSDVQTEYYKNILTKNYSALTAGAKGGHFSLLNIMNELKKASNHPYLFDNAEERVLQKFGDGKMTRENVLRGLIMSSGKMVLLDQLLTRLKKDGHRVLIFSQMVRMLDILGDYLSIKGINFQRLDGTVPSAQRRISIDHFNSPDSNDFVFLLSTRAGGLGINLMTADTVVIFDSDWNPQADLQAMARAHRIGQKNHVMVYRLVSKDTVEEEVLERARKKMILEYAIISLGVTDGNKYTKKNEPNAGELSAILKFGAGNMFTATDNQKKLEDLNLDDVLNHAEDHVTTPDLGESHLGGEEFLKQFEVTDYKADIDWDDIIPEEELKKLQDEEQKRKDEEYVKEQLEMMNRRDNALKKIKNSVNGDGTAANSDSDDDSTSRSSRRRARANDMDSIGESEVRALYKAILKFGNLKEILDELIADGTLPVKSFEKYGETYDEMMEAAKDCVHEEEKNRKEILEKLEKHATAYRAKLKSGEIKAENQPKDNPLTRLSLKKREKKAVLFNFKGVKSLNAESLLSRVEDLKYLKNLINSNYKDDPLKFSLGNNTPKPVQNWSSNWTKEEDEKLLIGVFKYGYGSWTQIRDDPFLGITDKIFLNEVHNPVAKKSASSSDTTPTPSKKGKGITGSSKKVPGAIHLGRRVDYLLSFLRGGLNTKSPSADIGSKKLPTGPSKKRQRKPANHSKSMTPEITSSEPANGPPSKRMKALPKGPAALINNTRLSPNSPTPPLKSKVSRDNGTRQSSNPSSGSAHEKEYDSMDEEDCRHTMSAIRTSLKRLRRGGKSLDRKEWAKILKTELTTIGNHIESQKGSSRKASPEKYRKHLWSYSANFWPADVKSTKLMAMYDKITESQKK

For some of these results: Results with a measured potency or affinity are listed apart.

These results are taken from ChEMBL document CHEMBL3988442, “University of Dundee, Small-Polar-MMV Screening Library” (2021).

Sequence of Protein translocase subunit SecA (Escherichia coli (strain K12)) (P10408 whole entry): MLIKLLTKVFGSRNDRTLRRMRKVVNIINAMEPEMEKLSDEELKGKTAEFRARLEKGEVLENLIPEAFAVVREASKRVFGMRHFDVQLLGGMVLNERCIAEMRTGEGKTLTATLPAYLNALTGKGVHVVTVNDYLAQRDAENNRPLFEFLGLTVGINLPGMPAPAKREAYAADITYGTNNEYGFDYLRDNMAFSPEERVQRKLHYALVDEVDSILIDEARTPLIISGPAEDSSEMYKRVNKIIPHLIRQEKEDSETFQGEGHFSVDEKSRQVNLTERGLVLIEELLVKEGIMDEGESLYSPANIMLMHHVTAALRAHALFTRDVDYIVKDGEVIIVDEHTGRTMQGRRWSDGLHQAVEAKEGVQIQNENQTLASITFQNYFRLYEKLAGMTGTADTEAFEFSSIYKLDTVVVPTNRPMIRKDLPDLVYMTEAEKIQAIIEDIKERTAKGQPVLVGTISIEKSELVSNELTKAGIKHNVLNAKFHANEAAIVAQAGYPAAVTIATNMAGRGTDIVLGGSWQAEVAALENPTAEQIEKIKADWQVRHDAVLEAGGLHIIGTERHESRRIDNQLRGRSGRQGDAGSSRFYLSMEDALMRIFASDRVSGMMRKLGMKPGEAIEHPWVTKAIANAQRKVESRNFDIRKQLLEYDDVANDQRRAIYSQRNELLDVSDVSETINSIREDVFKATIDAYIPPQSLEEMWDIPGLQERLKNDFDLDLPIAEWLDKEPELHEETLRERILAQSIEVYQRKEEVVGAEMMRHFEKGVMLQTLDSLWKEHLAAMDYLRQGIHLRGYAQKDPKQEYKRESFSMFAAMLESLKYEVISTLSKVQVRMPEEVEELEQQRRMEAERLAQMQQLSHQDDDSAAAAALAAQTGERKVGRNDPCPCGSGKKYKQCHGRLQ

With `N#CCSCCCN1CCN(C(=O)c2ccc(Cl)cc2)CC1`, the Percent Effect in assay [1] is -6.76%; in assay [2], -8.22%; in [3] it was 6.65%; in assay [4] it was -5.18%; in assay [5], -3.37%; in [6], -25.9%. The Percent Effect is -2.83% in assay [7]; 4.5% in assay [8]; -2.08% in assay [9]; -3.7% in assay [10]; 7.74% in assay [11].

As for `Cc1ccc(C(CNCc2ccncc2)N2CCOCC2)s1` (stereo not drawn), the Percent Effect in [1] was -9.26%; in assay [2], -2.7%; in assay [3], -3.34%; in assay [4], 21.5%; in assay [5], -2.73%; in [6] it was 1.67%. Besides, the Percent Effect in assay [7] is 17.8%; in [8] it was 18.3%; in assay [9], 1.98%; in assay [10], -1.22%; in assay [11] it was -7.13%.

On to `CC(=O)c1ccc(N2CCC(CO)(CCOc3ccccc3)CC2)nc1`, for which the Percent Effect was -4.34% in [1]; 0% in assay [2]; 3.88% in [3]; 4.67% in assay [4]; -3.05% in assay [5]; 20.7% in assay [6]. Also, the Percent Effect in [7] amounted to 9.48%; in assay [8] it was 20.6%; in assay [9], 3.23%; in [10], 8.64%; in assay [11] it was 1.85%.

Consider `Fc1cccc(N2CCCC3(CN(Cc4ccncc4)CCO3)C2)c1` (stereo not drawn), for which the Percent Effect in assay [1] was -2.7%; in [2] it was 5.33%; in assay [3], 13.4%; in assay [4], 2.73%; in assay [5], -6.5%; in assay [6] it was 6.29%. In addition, the Percent Effect in assay [7] was 8.02%; in [8], 29.6%; in assay [9], 6.38%; in assay [10], 11.5%; in [11], -3.18%.

Turning to `Cc1cccc(N2CCN(CCNC(=O)c3ccnn3C)CC2)c1`, the Percent Effect in assay [1] was 0.195%; in [2], 5.41%; in assay [3] it was -1.81%; in assay [4] it was -4.27%; in assay [5], -4.88%; in assay [6], 3.75%. In addition, the Percent Effect is 14.6% in [7]; 6.3% in assay [8]; 9.9% in assay [9]; 11% in [10]; 5.87% in assay [11].

For `O=C(N1CCCC1)N1CCN(CC2CC2)c2ncccc2C1`, the Percent Effect in [1] was -3.07%; in assay [2], 5.33%; in [3] it was 8.78%; in assay [4], -0.324%; in assay [5], -6.69%; in [6], 7.69%. Further, the Percent Effect is 21.8% in [7]; 10.6% in [8]; 4.25% in assay [9]; 1.28% in [10]; -4.2% in [11].

`O=C(CCc1cc(O)no1)N1CCCC(COc2ccc(F)cc2)C1` (stereo not drawn): the Percent Effect in assay [1] is -4.75%; in assay [2], 20.8%; in [3] it was -16.4%; in [4] it was 26.7%; in [5], 3.6%; in [6], 0.442%. Also, the Percent Effect in assay [7] was 14%; in assay [8], -9.73%; in [9], 5.26%; in assay [10], 10.3%; in assay [11], -11.2%.

Regarding `CC(C)C(=O)N1CCN(C(=O)c2cscn2)[C@H]2CS(=O)(=O)C[C@H]21`, the Percent Effect in [1] was -2.31%; in [2], 15.3%; in assay [3], -5.83%; in assay [4], 5.33%; in [5] it was 2.04%; in [6], 4.42%. Besides, the Percent Effect was 13.9% in assay [7]; -3.92% in assay [8]; 3.16% in [9]; 12.8% in assay [10]; -0.218% in assay [11].
